Measurements published in paper PMC10726135, “HNF4α isoforms regulate the circadian balance between carbohydrate and lipid metabolism in the liver”.
Over roughly 18,000 sequences, “log2 normalized intensity” has its median near 0.39; the highest 2% begin near 6.6. This excerpt belongs to a sample that is enriched for the highest values.

biological target: T1, HNF4alpha2 (COS-7 nuclear extract) (Homo sapiens, UniProt P41235 1-474); experiment: protein-binding microarray; COS-7 nuclear extract on double-stranded Agilent 4x180k PBM; binding buffer, salt, pH and temperature not given in the material; high values mean tight binding; details: chain copies: 2; label: 3' end of strand 1 on the slide; dsDNA, one strand shown
T1 sequence: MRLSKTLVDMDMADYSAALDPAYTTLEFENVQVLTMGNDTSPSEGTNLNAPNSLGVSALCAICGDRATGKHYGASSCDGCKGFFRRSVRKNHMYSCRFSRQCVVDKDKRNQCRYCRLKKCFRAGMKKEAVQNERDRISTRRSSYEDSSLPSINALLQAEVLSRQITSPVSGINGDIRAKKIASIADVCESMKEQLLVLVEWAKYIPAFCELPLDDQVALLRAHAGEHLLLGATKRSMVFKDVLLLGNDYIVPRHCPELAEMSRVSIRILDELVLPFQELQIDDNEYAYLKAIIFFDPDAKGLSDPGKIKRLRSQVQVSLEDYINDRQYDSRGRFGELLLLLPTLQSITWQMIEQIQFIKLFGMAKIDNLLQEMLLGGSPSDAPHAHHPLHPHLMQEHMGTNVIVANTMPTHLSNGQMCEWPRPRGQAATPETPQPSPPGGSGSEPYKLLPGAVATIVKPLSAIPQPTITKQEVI
Summary of the method: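 Binding signal is the background-corrected, normalized gProcessedSignal calculated by Agilent software. It was measured by applying nuclear extracts of COS-7 cells transiently transfected with a human HNF4α isoform expression vector to a custom Agilent SurePrint G3 4x180k array of ~44,000 double-stranded ~60-nt test sequences in quadruplicate, then imaging bound HNF4α on an Agilent G2565CA scanner at 2-µm resolution.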

Sequence | binding signal
TTATCATGTGGTATTAACATGTAAATATGAGCCTAGGGAGATTAGAGTATCGGTCGA | 1.69 log2 normalized intensity
ATGCCAGATGACCTTTGCCCTTGACTTTTTGCCTAGGGAGATTAGAGTATCGGTCGA | 8.55 log2 normalized intensity
TGCAGTATGCCCCCCCACCCCACACACACAGCCTAGGGAGATTAGAGTATCGGTCGA | 6.7 log2 normalized intensity
TGAGGCCCCAGTGTCAATTCTCATTCATCCGCCTAGGGAGATTAGAGTATCGGTCGA | -0.225 log2 normalized intensity
CAAAACTTTAGGACTTTGAACCTTGGGTCTGCCTAGGGAGATTAGAGTATCGGTCGA | 7.13 log2 normalized intensity
CACACACACACACACACCCCACACACCAAAGCCTAGGGAGATTAGAGTATCGGTCGA | 3.12 log2 normalized intensity
CATTTTTTTCCACCCTCCCCTCCCCCTCCTGCCTAGGGAGATTAGAGTATCGGTCGA | 6.28 log2 normalized intensity
CTCTGCAGAGGCTTCCTCTTTGGTGCAAAGGCCTAGGGAGATTAGAGTATCGGTCGA | -0.855 log2 normalized intensity
AAAGGGCAAAGGTCAGCTCATTCCCTAGGGGCCTAGGGAGATTAGAGTATCGGTCGA | 6.27 log2 normalized intensity
GGTCAAAGAGCAATCATCAAGGTGGTTTCAGCCTAGGGAGATTAGAGTATCGGTCGA | 1.71 log2 normalized intensity
GAGTTGGGGACAAAGTTCAAGGTCCAGCCTGCCTAGGGAGATTAGAGTATCGGTCGA | 5.28 log2 normalized intensity
GACATGCAGTATGGGGACTTTGGACTCCTGGCCTAGGGAGATTAGAGTATCGGTCGA | 7.53 log2 normalized intensity
GGTCAACACAATCTGATAGTTGATTGATTGGCCTAGGGAGATTAGAGTATCGGTCGA | 0.627 log2 normalized intensity
CATAGCAAGAGTGACCTTTGCTCCAGTTCCGCCTAGGGAGATTAGAGTATCGGTCGA | 7.45 log2 normalized intensity
GACCATGTGATGTGAAGAGTGTGGACTTTCGCCTAGGGAGATTAGAGTATCGGTCGA | 4.26 log2 normalized intensity
CCTGGCCATTTCTCAGGTTGTGTTTGCAGTGCCTAGGGAGATTAGAGTATCGGTCGA | 1.53 log2 normalized intensity
TACATTGGACAACTGTACTTTGGACTGGGGGCCTAGGGAGATTAGAGTATCGGTCGA | 5.99 log2 normalized intensity
AAGGGCTGAGGTTAAAGTCCACATTCTTTAGCCTAGGGAGATTAGAGTATCGGTCGA | 5.76 log2 normalized intensity
GGCTTGATCCCTGAACTTTGCTCCCACCCTGCCTAGGGAGATTAGAGTATCGGTCGA | 5.57 log2 normalized intensity
AACCCTTGCACTGCTGGTTTTTGTCAAAGAGCCTAGGGAGATTAGAGTATCGGTCGA | 0.709 log2 normalized intensity
TGTAATAAGGAGTTGTGTGATAAGGAGGGCGCCTAGGGAGATTAGAGTATCGGTCGA | 0.534 log2 normalized intensity
GGGACTAGCCTTATCTCAGATGAGACTTTGGCCTAGGGAGATTAGAGTATCGGTCGA | 1.7 log2 normalized intensity

Sequence | binding signal
AATCGACCTTTAGCACCGTAAGAGAGTATTGCCTAGGGAGATTAGAGTATCGGTCGA | 3.82 log2 normalized intensity
CCTTGACCCTTCCTCCCATTTGCTGCTCTAGCCTAGGGAGATTAGAGTATCGGTCGA | 2.08 log2 normalized intensity
CAGAGGCTTCCTCTTTGGTGCAAAGGTCAGGCCTAGGGAGATTAGAGTATCGGTCGA | 6.86 log2 normalized intensity
TCCCTTTGATATTTATCAAGATGAACTTTGGCCTAGGGAGATTAGAGTATCGGTCGA | 4.93 log2 normalized intensity
TTTGAAGCAAAGCCTTTGAGCAGATGGAAGGCCTAGGGAGATTAGAGTATCGGTCGA | 0.0298 log2 normalized intensity
AAGACTTCCTGGCCTCTCTGCAAATTTGCCGCCTAGGGAGATTAGAGTATCGGTCGA | -0.993 log2 normalized intensity
GCTGTCTACTCTGGGGGTCAGCAATGGTAAGCCTAGGGAGATTAGAGTATCGGTCGA | 1.8 log2 normalized intensity
CCTGTACCTAGAATTCTTTCACTCCCTTTTGCCTAGGGAGATTAGAGTATCGGTCGA | 1.12 log2 normalized intensity
GATAAAGCAGGTTGTACCTTGACCCAAGAAGCCTAGGGAGATTAGAGTATCGGTCGA | 4.88 log2 normalized intensity
CTTTTGGTATGCAAGGCATGGTGCTTCGCAGCCTAGGGAGATTAGAGTATCGGTCGA | 1.26 log2 normalized intensity
CCATACCTCTTGCGTGTTATCTATGGAACAGCCTAGGGAGATTAGAGTATCGGTCGA | 1.5 log2 normalized intensity
AAACCCAAGATTTGGTGTTACCTTTGGACTGCCTAGGGAGATTAGAGTATCGGTCGA | 5.71 log2 normalized intensity
GGAGAGAGTTTGGCCCCAGTTCCCATGGACGCCTAGGGAGATTAGAGTATCGGTCGA | 1.18 log2 normalized intensity
GAACATGGACTTTGAACCTCTCTTCTTTTTGCCTAGGGAGATTAGAGTATCGGTCGA | 7.25 log2 normalized intensity
GAGGACTTTGGCCTTTTGTGAGATATGGACGCCTAGGGAGATTAGAGTATCGGTCGA | 3.45 log2 normalized intensity
GGTGTAAGCTCTGGAGTCCAAAGGTCAGCAGCCTAGGGAGATTAGAGTATCGGTCGA | 8.34 log2 normalized intensity
GTCTTAGGGACTAAGCTTGTAGACCAAGGAGCCTAGGGAGATTAGAGTATCGGTCGA | 0.172 log2 normalized intensity
AGGAGATGTGGTGGACTTTAACGACCTTTGGCCTAGGGAGATTAGAGTATCGGTCGA | 4.66 log2 normalized intensity
GAATCAATGCCTGATTCCAAAGTCCACTTTGCCTAGGGAGATTAGAGTATCGGTCGA | 6.91 log2 normalized intensity
GCCACCCCCGTTAATTTCTAACCAATGCAGGCCTAGGGAGATTAGAGTATCGGTCGA | 0.623 log2 normalized intensity
TCCCTCATTAGTAACTCCAGAGATAAGATAGCCTAGGGAGATTAGAGTATCGGTCGA | 0.0683 log2 normalized intensity
GAGTGACCTGGTATTGCAAGTATTTCACCCGCCTAGGGAGATTAGAGTATCGGTCGA | 1.57 log2 normalized intensity

Sequence | binding signal
TTTGCCATTTGGAGAGAGTTTGGCCCCAGTGCCTAGGGAGATTAGAGTATCGGTCGA | 2.44 log2 normalized intensity
CCACTGGTGTAAGCTCTGGAGTCCAAAGGTGCCTAGGGAGATTAGAGTATCGGTCGA | 3.79 log2 normalized intensity
CTGGCATCTGGTCAGGGGTCAAGAAGCTCTGCCTAGGGAGATTAGAGTATCGGTCGA | 2.21 log2 normalized intensity
TCATTCCCCTAGTATATTGGCTTGGCTGTGGCCTAGGGAGATTAGAGTATCGGTCGA | 2.58 log2 normalized intensity
CCCCATGATGATAGCAAACACGATTGGATGGCCTAGGGAGATTAGAGTATCGGTCGA | 0.412 log2 normalized intensity
GTTACCTTGGGGTCAAAGTACATCCCCTAAGCCTAGGGAGATTAGAGTATCGGTCGA | 6.4 log2 normalized intensity
CTGACCTTTGCCCCCAGCCTCTCACAGTAGGCCTAGGGAGATTAGAGTATCGGTCGA | 6.87 log2 normalized intensity
GAAGGAGAGAGAGGGAGAGTGGCCTTTGGAGCCTAGGGAGATTAGAGTATCGGTCGA | 2.89 log2 normalized intensity
AAAAAATTACTGACCCTTGCACTGTAAGATGCCTAGGGAGATTAGAGTATCGGTCGA | 3.49 log2 normalized intensity
CTTCTTTGCTTAAGCATAGCAAAAGTGACCGCCTAGGGAGATTAGAGTATCGGTCGA | 2.7 log2 normalized intensity
GGGAAGCAGTGAGGGTGGGTTCAAAGGTCAGCCTAGGGAGATTAGAGTATCGGTCGA | 8.24 log2 normalized intensity
TTAAGATTTGACCCTTGGCCAGGTGCAGTGGCCTAGGGAGATTAGAGTATCGGTCGA | 4.65 log2 normalized intensity
ATTTGACAATTTACAGTGTTCAAAGGTAGCGCCTAGGGAGATTAGAGTATCGGTCGA | 1.66 log2 normalized intensity
GTATTAACATGTAAATATGACCTTTGCTTTGCCTAGGGAGATTAGAGTATCGGTCGA | 6.44 log2 normalized intensity
GGTGAAATAGCTGAACTATTTAAGGCCTTTGCCTAGGGAGATTAGAGTATCGGTCGA | 0.822 log2 normalized intensity
TGTTTTTTGCCCTTTGTACCCACACACACCGCCTAGGGAGATTAGAGTATCGGTCGA | 6.48 log2 normalized intensity
GTTCCGCGGTCCGCAGCGCTGGTGGCTGCAGCCTAGGGAGATTAGAGTATCGGTCGA | -0.919 log2 normalized intensity
CCAAAGTCCTTCCCAAGTCCTGCATGTGTTGCCTAGGGAGATTAGAGTATCGGTCGA | 1.84 log2 normalized intensity
TCTTATGTCCCTCCTGACCTTTGGACTTGAGCCTAGGGAGATTAGAGTATCGGTCGA | 10.3 log2 normalized intensity
CTAAGCAGGCACATTCCAGGACCTTTGCTCGCCTAGGGAGATTAGAGTATCGGTCGA | 4.08 log2 normalized intensity
AAACAATGACCTCTGCACCCTTCCCTGAGTGCCTAGGGAGATTAGAGTATCGGTCGA | 3.51 log2 normalized intensity
CATTAAGCTTAGCGTTATCAAACCAAATATGCCTAGGGAGATTAGAGTATCGGTCGA | -0.0208 log2 normalized intensity

Sequence | binding signal
AATGTGCCCTTTGACCTCTCTCTCCTAACTGCCTAGGGAGATTAGAGTATCGGTCGA | 6.48 log2 normalized intensity
AAATCTGCCCAACCTTTGCCCCTGGAGGGAGCCTAGGGAGATTAGAGTATCGGTCGA | 3.74 log2 normalized intensity
AGAATGAGACCTGCTAGGCTGCATTCTCTGGCCTAGGGAGATTAGAGTATCGGTCGA | -0.977 log2 normalized intensity
TGACCTTGCAGTGGCAAGGCAAAAGAGACAGCCTAGGGAGATTAGAGTATCGGTCGA | 1.17 log2 normalized intensity
TCTGATACATTGGACAACTGTACTTTGGACGCCTAGGGAGATTAGAGTATCGGTCGA | 7.2 log2 normalized intensity
AGTTATATCTTACCTCCTTCTCCCCCATGCGCCTAGGGAGATTAGAGTATCGGTCGA | 4.87 log2 normalized intensity
CGCTCTGAGTGACCTTTCACCCGCGCCCAGGCCTAGGGAGATTAGAGTATCGGTCGA | 5.48 log2 normalized intensity
CTGGTGTGCTTTCTGTCCTCTCAAAGTCCAGCCTAGGGAGATTAGAGTATCGGTCGA | 3.7 log2 normalized intensity
ATTGGGATGGAGTAACTTGCTAAGTATAAAGCCTAGGGAGATTAGAGTATCGGTCGA | -0.531 log2 normalized intensity
GTAGGGCCAATCTCTGGCATGTATTTATCAGCCTAGGGAGATTAGAGTATCGGTCGA | 0.384 log2 normalized intensity
CCCTTTGGCCTTTCTAATTATTTACAGGGAGCCTAGGGAGATTAGAGTATCGGTCGA | 0.82 log2 normalized intensity
ATTTCTGTTGTTGATTTAACATTTGTGATCGCCTAGGGAGATTAGAGTATCGGTCGA | 1.92 log2 normalized intensity
TGAATTCTGCAGCAGATGGCCAGCCTTTGGGCCTAGGGAGATTAGAGTATCGGTCGA | -0.936 log2 normalized intensity
CAGATCCAGTGGACTCTCTGTTTGATCAGCGCCTAGGGAGATTAGAGTATCGGTCGA | 1.51 log2 normalized intensity
TCTGTTTGATTCCATGCTGATAATGGAATTGCCTAGGGAGATTAGAGTATCGGTCGA | 0.756 log2 normalized intensity
CTATCTCAGATAGCTTTAGCCGGACTTTGTGCCTAGGGAGATTAGAGTATCGGTCGA | 5.18 log2 normalized intensity
AACTGTACTTTGGACTGGGGACCTGGTCTGGCCTAGGGAGATTAGAGTATCGGTCGA | 4.13 log2 normalized intensity
CACCCCCATGCAAGTTCCCACAGAGCCCACGCCTAGGGAGATTAGAGTATCGGTCGA | 4.54 log2 normalized intensity
TTGTTTAGGTACAAAGTCCATTGGAAGCCAGCCTAGGGAGATTAGAGTATCGGTCGA | 5.82 log2 normalized intensity
